From PubChem BioAssay
Activity calls are given as the source filed them. Unless noted, the rule behind the calls is not given here.

Experiments:
[1] = anti-His antibody binders, primary screen, artefact control for SMM control protein annotation, biochemical, small-molecule microarray, 635 nm fluorescence (AID 1128); settings: anti-His Alexa647 antibody binding, higher = more signal;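 note: score merges feature fluorescence with signal-to-noise for each printed compound spot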
[2] = test system: Human papillomavirus type 1a E7 protein (residues 1-88); assay: HPV1a E7 small-molecule binders, primary screen, biochemical, small-molecule microarray, residues 1-88, 635 nm (AID 1129); settings: small-molecule microarray binding, fluorescence 635 nm; higher = more signal
[3] = target: Focal adhesion kinase 1 (Homo sapiens) (UniProt Q05397); assay: small-molecule microarray binders of FAK, primary screen, biochemical, 635/667 nm fluorescence, BSA, DTT (AID 1130); settings: PTK2 binding, 635 nm fluorescence, higher = more signal;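 note: composite of spot emission at 667 nm and signal to noise over triplicate slides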
Chain of Focal adhesion kinase 1 (Homo sapiens) (Q05397 whole entry, looked up): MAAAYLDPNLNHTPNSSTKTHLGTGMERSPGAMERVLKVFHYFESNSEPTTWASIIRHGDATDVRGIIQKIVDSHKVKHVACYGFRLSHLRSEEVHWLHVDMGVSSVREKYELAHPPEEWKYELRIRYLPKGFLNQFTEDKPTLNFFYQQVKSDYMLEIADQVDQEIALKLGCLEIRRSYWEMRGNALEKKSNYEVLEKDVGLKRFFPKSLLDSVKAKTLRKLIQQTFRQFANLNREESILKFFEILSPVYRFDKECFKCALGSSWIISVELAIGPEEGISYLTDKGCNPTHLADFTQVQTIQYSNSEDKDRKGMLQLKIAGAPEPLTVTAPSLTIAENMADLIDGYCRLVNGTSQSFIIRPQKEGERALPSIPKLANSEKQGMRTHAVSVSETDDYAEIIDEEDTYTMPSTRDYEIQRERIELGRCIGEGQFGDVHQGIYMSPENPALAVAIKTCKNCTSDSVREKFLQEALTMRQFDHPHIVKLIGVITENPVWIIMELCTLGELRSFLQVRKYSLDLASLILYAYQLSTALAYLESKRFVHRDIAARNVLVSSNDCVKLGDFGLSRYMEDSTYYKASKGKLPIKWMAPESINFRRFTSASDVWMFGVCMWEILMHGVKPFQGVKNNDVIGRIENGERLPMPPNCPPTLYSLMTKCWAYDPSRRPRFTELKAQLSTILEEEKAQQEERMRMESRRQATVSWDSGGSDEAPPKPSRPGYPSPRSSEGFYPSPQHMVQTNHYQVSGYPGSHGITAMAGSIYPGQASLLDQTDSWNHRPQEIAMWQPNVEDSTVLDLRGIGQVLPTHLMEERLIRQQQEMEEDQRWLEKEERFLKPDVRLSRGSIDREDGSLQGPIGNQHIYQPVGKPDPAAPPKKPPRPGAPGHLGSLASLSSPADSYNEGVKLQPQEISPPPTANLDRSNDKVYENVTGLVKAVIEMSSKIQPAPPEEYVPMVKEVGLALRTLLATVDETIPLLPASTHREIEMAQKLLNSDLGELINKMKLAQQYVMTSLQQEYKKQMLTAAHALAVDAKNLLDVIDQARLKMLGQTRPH

[4] = test system: Fibrinogen (Alexa647-labelled); assay: fibrinogen binders on compound microarrays, profiling panel, artefact control for SMM control-protein annotation, biochemical, small-molecule microarray, 635/667 nm fluorescence (AID 1131); settings: fibrinogen-A647 binding fluorescence, higher = more signal;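 note: z-score merges 667 nm fluorescence with per-spot signal-to-noise over triplicate slides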
[5] = target: Follistatin (Homo sapiens) (UniProt P19883); assay: follistatin binders on small-molecule microarrays, primary screen, biochemical, small-molecule microarray, 635/667 nm fluorescence (AID 1132); settings: FST binding, 635 nm fluorescence, higher = more signal
Chain of Follistatin (Homo sapiens) (P19883 whole entry, looked up): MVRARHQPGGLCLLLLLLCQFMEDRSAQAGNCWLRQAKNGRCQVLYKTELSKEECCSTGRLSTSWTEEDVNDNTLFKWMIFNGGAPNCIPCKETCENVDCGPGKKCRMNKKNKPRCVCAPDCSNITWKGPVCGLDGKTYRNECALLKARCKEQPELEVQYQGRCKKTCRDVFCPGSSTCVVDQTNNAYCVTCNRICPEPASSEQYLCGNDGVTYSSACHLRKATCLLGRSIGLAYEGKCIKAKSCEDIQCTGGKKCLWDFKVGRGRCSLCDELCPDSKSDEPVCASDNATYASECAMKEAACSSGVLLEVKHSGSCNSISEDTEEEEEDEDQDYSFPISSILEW

[6] = target: Fibroblast growth factor 2 (Homo sapiens) (UniProt P09038); assay: FGF2 binders on small-molecule microarrays, primary screen, biochemical, small-molecule microarray, 635/667 nm fluorescence (AID 1133); settings: small-molecule microarray binding, FGF2, fluorescence 635/667; higher = more signal
Chain of Fibroblast growth factor 2 (Homo sapiens) (P09038 whole entry, looked up): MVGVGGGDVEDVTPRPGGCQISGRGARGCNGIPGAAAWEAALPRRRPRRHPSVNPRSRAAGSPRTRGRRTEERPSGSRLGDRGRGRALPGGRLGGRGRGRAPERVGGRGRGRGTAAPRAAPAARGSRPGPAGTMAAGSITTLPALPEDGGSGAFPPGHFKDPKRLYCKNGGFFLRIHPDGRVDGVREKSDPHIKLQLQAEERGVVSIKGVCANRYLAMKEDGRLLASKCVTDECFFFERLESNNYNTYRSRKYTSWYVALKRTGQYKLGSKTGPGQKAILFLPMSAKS

[7] = mitochondrial membrane potential change in A549 cells, profiling panel, cell-based, JC-1 fluorescence, basal, 24 h, 100 nL (AID 1138); settings: higher = more signal;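 note: A549 lung adenocarcinoma cells under basal conditions with no added stimulus; test concentration not given here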
Lefty1 = Lefty1 binders on small-molecule microarrays, primary screen, biochemical, small-molecule microarray, 635/667 nm fluorescence (AID 1139); settings: small-molecule microarray binding, fluorescence 635/667; higher = more signal
[8] = test system: wheat germ agglutinin (Triticum aestivum), Alexa647-labelled; assay: wheat germ agglutinin binders on compound microarrays, profiling panel, artefact control for SMM control-protein annotation, biochemical, small-molecule microarray, 635/667 nm fluorescence (AID 1140); settings: WGA-A647 binding, 635 nm fluorescence, higher = more signal;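 note: score merges 667 nm feature emission with signal to noise over triplicate slides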
[9] = target: Luciferin 4-monooxygenase (Photinus pyralis) (UniProt P08659); assay: firefly luciferase enzyme inhibitors, primary screen, biochemical, luminescence, purified enzyme, 2006 set (AID 1141); settings: SteadyGlo luminescence, 30 min, higher = more signal, called active from +8 up or from −8 down;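 note: cell-free assay with purified firefly luciferase at 100 ng per well in PBS; test concentration not given here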
Chain of Luciferin 4-monooxygenase (Photinus pyralis) (P08659 whole entry, looked up): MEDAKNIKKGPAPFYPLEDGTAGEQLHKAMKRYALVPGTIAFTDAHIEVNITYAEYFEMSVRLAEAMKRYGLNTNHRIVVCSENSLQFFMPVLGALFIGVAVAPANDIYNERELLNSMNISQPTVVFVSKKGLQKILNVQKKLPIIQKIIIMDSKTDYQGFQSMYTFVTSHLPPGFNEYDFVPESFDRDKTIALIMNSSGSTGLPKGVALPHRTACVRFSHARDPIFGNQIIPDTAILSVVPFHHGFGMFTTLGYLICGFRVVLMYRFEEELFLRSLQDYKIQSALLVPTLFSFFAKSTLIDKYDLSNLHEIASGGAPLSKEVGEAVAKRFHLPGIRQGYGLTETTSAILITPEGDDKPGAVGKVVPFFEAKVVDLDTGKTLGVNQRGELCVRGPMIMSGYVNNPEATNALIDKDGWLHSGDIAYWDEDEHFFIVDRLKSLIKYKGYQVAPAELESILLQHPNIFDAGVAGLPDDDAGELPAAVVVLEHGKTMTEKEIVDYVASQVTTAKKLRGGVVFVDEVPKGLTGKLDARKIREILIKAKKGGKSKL

[10] = test system: Wnt5a (protein binding on small-molecule microarray); assay: Wnt5a binders on small-molecule microarray, primary screen, biophysical, 635/667 nm fluorescence (AID 1142); settings: 635 nm fluorescence, higher = more signal;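 note: fluorescence read at 667 nm with signal to noise per printed feature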
[11] = cell viability in Huh7 cells, primary screen, cytotoxicity control for HCV replication inhibitor project, CellTiter-Glo luminescence, basal, 48 h (AID 1143); settings: Huh7 HCV replicon, higher = more signal, called active from +8 up or from −8 down;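 note: Huh7 hepatoma cells carrying a hepatitis C replication reporter with no stimulus; test concentration not given here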
[12] = P. aeruginosa biofilm formation inhibitors, primary screen, PAO1 strain, BacTiter-Glo luminescence, LB-PBS (AID 1144); settings: 12 h, higher = more signal
[13] = CREB reporter modulators without forskolin, primary screen, cell-based, PC12, CRE-LacZ reporter, unstimulated (AID 1145); settings: no forskolin, luminescence, 4.5 h, higher = more signal, called active from +8 up or from −8 down
[14] = CREB reporter modulators under forskolin, primary screen, cell-based, PC12, CRE-LacZ reporter, forskolin-stimulated (AID 1146); settings: luminescence, 4.5 h, higher = more signal, called active from +8 up or from −8 down;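 note: PC12 cells with 6xCRE LacZ reporter stimulated by forskolin 10 µM; beta-galactosidase reporter signal reflecting CREB driven transcription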
[15] = target: Streptavidin (Streptomyces avidinii) (UniProt P22629); assay: streptavidin binders on small-molecule microarray, primary screen, artefact control for SMM compound annotation, biophysical, 635/667 nm fluorescence (AID 1147); settings: streptavidin binding, higher = more signal;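 note: signal reflects streptavidin binding to arrayed compounds as a control protein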
Chain of Streptavidin (Streptomyces avidinii) (P22629 whole entry, looked up): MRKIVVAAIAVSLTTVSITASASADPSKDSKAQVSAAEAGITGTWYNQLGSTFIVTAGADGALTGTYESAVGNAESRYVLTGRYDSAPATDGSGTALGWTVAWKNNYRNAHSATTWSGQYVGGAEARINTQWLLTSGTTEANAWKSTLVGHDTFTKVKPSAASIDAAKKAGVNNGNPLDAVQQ

[16] = small-molecule binders of probe aInhba, primary screen, biochemical, small-molecule microarray, 635/667 nm fluorescence (AID 1148); settings: higher = more signal;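 note: score merges 667nm spot fluorescence with signal-to-noise for antibody binding to printed compounds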
Torsin-1A (Homo sapiens) [17] = target: Torsin-1A (Homo sapiens) (UniProt O14656); assay: torsin A binders from cell lysate, primary screen, small-molecule microarray, wild-type, 635/667 nm (AID 1149); settings: COS7 hTOR1A-WT lysate, 635 nm fluorescence, higher = more signal
Chain of Torsin-1A (Homo sapiens) (O14656 whole entry, looked up): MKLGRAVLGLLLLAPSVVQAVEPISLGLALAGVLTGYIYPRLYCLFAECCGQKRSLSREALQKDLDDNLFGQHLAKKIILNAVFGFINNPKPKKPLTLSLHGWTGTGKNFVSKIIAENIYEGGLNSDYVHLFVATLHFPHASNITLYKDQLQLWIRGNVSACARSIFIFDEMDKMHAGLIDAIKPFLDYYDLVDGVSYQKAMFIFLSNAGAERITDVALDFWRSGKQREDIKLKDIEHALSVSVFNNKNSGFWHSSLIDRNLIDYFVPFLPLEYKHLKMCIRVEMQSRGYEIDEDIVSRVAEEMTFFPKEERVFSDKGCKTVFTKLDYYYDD

Torsin-1A (Homo sapiens) [18] = target: Torsin-1A (Homo sapiens) (UniProt O14656); assay: small-molecule binders of mutant TOR1A in lysate, primary screen, cell lysate, small-molecule microarray, COS7 lysate, 635/667 nm fluorescence (AID 1150); settings: COS7 hTOR1A mutant lysate, 635 nm fluorescence, higher = more signal;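 note: score pools 667 nm emission and signal to noise measuring lysate protein binding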
[19] = test system: Sonic hedgehog protein (Shh); assay: small-molecule binders of Shh protein, primary screen, biochemical, small-molecule microarray, 635/667 nm fluorescence (AID 1151); settings: small-molecule microarray binding, 635 nm fluorescence; higher = more signal;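 note: Shh protein binding to compounds spotted on small-molecule microarray slides; score combines spot fluorescence intensity with signal-to-noise across triplicate slides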

Structure (SMILES)	composite z-score [1]	composite z-score [2]	composite z-score [3]	composite z-score [4]	composite z-score [5]	composite z-score [6]	z-score [7]	composite z-score (Lefty1)	composite z-score [8]	z-score [9]	composite z-score [10]	z-score [11]	z-score [12]	z-score [13]	z-score [14]	composite z-score [15]	composite z-score [16]	composite z-score (Torsin-1A (Homo sapiens) [17])	composite z-score (Torsin-1A (Homo sapiens) [18])	composite z-score [19]
CC(C)CON=C1C[C@@H](O)[C@@H](O)[C@@H]2[C@@H]3C(=O)N(C[C@@H]4CCCO4)C(=O)[C@@H]3CC[C@H]12	0.361	0.625	0.0201	0.286	0.268	0.911	-0.786	0.541	0.0098	1.01 (inactive)	-0.0313	-1.36 (inactive)	1.34 (inactive)	-1.02 (inactive)	-0.296 (inactive)	-0.23	-0.128	0.0672	1.49	0.819
O=C1[C@H]2[C@H]3[C@H](O)[C@H](O)CC(=NOCc4ccccc4)[C@@H]3CC[C@H]2C(=O)N1Cc1ccccc1	-0.0529	0.719	0.166	-0.757	0.371	0.47	-0.806	0.597	0.0885	1.09 (inactive)	-0.0408	0.0627 (inactive)	0.76 (inactive)	0.155 (inactive)	0.663 (inactive)	0.336	-0.128	-0.0549	0.282	0.84
O=C(NN=C1C[C@@H](O)[C@@H](O)[C@@H]2[C@@H]3C(=O)N(c4cccc(Oc5ccccc5)c4)C(=O)[C@@H]3CC[C@H]12)OCc1ccccc1	1.22	0.116	-0.294	0.906	0.165	0.237	-1.25	0.168	0.557	1.26 (inactive)	-0.132	-1.24 (inactive)	1.3 (inactive)	-0.0199 (inactive)	0.0693 (inactive)	1.68	-0.128	0.0142	-0.104	-0.689
CC(C)CON=C1C[C@@H](O)[C@@H](O)[C@@H]2[C@@H]3C(=O)N([C@@H](C)c4ccccc4)C(=O)[C@@H]3CC[C@H]12	0.728	1.17	0.657	0.951	0.755	1.18	1.24	1.4	0.122	0.407 (inactive)	0.257	-0.544 (inactive)	1.98 (inactive)	-0.383 (inactive)	-0.0095 (inactive)	0.528	0.168	0.466	0.477	1.58
CC(CCC(=O)OC[C@H]1O[C@H](C#Cc2ccccc2)C=C[C@@H]1Oc1ccc(C)cc1)=NOC[C@@H](O)COCc1ccco1	-1.01	-0.569	-1.1	-2.18	-2.24	-3.21	-0.718	-2.17	-0.452	-0.889 (inactive)	-1.52	-0.204 (inactive)	-0.128 (inactive)	3.74 (inactive)	1.9 (inactive)	-1.78	-0.446	-6.37	-5.2	-2.43
CC(CCN1CCCCc2nc(C)c(C)cc21)=NOC(C)CN1CCCCc2nc(C)c(C)cc21 (stereo not given)	2.37	1.2	0.332	0.911	1.29	1.3	0.828	1.6	1.11	-0.483 (inactive)	0.183	-2.16 (inactive)	0.483 (inactive)	0.187 (inactive)	0.907 (inactive)	1.1	0.0528	2.88	2.32	1.69
COc1ccc(-c2nc3c(c4c2C[C@H](C)OC4)CN(CCC(C)C)CC3)cc1	0.998	1.14	0.233	0.809	0.653	0.491	2.72	0.67	0.642	-0.793 (inactive)	-0.0798	-0.333 (inactive)	-1.22 (inactive)	7.06 (inactive)	-1.11 (inactive)	0.141	-0.0791	-0.253	0.0824	1.32
CCOC(=O)[C@H](CC(C)C)NC(=O)CCC1CC(OC(=O)NCc2cccc3ccccc23)CC2(CCCC(COC(=O)NCCc3ccccc3OC)O2)O1 (stereo not given in full)	1.02	1.12	0.0969	0.949	0.583	0.485	0.041	1.5	0.225	0.755 (inactive)	-0.0588	-1.86 (inactive)	0.6 (inactive)	-0.44 (inactive)	0.0744 (inactive)	0.556	-0.217	0.203	0.408	1.07
C#CCCCON=C1C[C@@H](O)[C@@H](O)[C@@H]2[C@@H]3C(=O)N(c4cccc(Oc5ccccc5)c4)C(=O)[C@@H]3CC[C@@H]12	-0.0428	1	0.181	0.945	0.304	0.224	-0.786	0.481	0.632	1.02 (inactive)	0.0741	0.317 (inactive)	0.000705 (inactive)	2.16 (inactive)	0.427 (inactive)	0.766	-0.128	-0.0313	0.112	0.277
O=C1O[C@@H](c2ccccc2)[C@@H](c2ccccc2)N2[C@@H](c3ccccc3OCCO)[C@]3(C(=O)Nc4ccc(C#CCCO)cc43)[C@@H](C(=O)O)[C@H]12	2.14	1.18	0.459	0.923	0.89	0.598	-0.406	1.37	0.365	-0.703 (inactive)	0.44	-5.04 (inactive)	-0.923 (inactive)	-0.465 (inactive)	1.6 (inactive)	0.618	1.43	0.536	0.925	0.517
